For test [1], the target named is Ubiquitin carboxyl-terminal hydrolase 1 (Homo sapiens) (UniProt O94782). Briefly: Inhibitors of USP1/UAF1: Pilot qHTS (AID 504865). Also: nearly all actives have a fitted effect of over 35% in size. Also: potency is read from the fitted curve at half-maximal effect. An outline of the steps: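 Deubiquitinase activity followed as kinetic rhodamine fluorescence release from 150 nM Ub-Rho. 1 nM USP1/UAF1 with compound, after 15 min room-temperature preincubation, in HEPES pH 7.8 buffer containing TCEP, EDTA, BSA and Tween-20.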
Chain of Ubiquitin carboxyl-terminal hydrolase 1 (Homo sapiens) (O94782 whole entry, looked up): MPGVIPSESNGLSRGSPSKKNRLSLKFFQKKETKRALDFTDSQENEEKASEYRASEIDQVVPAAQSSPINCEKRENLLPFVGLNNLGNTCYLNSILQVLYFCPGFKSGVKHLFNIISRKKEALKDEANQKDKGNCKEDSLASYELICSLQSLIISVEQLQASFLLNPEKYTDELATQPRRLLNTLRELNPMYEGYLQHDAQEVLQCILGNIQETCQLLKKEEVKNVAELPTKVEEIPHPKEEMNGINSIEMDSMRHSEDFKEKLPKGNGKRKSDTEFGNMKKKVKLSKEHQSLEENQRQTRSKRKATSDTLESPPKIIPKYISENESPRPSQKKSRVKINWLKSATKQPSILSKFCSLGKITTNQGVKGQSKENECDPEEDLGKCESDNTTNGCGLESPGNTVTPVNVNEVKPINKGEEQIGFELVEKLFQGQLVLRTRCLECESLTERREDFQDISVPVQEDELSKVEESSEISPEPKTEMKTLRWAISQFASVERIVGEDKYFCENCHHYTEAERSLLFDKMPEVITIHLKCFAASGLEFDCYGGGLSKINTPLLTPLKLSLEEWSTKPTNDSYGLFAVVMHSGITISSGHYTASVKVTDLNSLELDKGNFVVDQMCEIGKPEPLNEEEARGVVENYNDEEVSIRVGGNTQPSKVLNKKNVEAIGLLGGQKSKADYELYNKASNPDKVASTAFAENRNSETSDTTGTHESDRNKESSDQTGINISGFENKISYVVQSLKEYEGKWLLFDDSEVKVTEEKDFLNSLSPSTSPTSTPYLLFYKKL

The next test has as its system CP247. Briefly: qHTS profiling for inhibitors of Plasmodium falciparum proliferation (AID 504749). Also: nearly all actives have a fitted effect of over 60% in size. Also: potency is read from the fitted curve at half-maximal effect. The following applies: P. falciparum in erythrocytes, SYBR Green DNA, 72 h; series mostly up to 28.7 µM. An outline of the steps:
(§1)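 Three-day growth assay of blood-stage parasites in erythrocytes (0.3% parasitemia, 2.5% hematocrit) at 37 C, 5% CO2, quantified by SYBR Green DNA staining after overnight detergent lysis.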
(qHTS replaces the single test concentration by a dilution series.)

Another test has as its system GB4. The description is as above. The following applies: P. falciparum in erythrocytes, SYBR Green DNA, 72 h; series mostly up to 28.7 µM. A digest of the protocol:
as §1

A further test has as its system P93_24. The description is as above. Particulars: P. falciparum in erythrocytes, SYBR Green DNA, 72 h; series mostly up to 28.7 µM. An outline of the steps:
as §1

The test system of another test is ICS. The test is described as above. Particulars: P. falciparum in erythrocytes, SYBR Green DNA, 72 h; series mostly up to 28.7 µM. A digest of the protocol:
as §1

A further test has as its system W2. Described as above. The following applies: P. falciparum in erythrocytes, SYBR Green DNA, 72 h; series mostly up to 28.7 µM. An outline of the steps: as §1
In test [2] the target is Cytochrome P450 3A4 (Homo sapiens) (UniProt P08684). Description: qHTS Assay for Activators of Cytochrome P450 3A4 (AID 885). Also: nearly all actives have a fitted effect of over 65% in size. An outline of the steps: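 Quantitative HTS format: compounds preincubated with 20nM human CYP3A4 and Luciferin-PPXE substrate at KM, reaction started by NADPH regeneration, stopped after 60 min, luciferase luminescence read 20 min later.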
Chain of Cytochrome P450 3A4 (Homo sapiens) (P08684 whole entry, looked up): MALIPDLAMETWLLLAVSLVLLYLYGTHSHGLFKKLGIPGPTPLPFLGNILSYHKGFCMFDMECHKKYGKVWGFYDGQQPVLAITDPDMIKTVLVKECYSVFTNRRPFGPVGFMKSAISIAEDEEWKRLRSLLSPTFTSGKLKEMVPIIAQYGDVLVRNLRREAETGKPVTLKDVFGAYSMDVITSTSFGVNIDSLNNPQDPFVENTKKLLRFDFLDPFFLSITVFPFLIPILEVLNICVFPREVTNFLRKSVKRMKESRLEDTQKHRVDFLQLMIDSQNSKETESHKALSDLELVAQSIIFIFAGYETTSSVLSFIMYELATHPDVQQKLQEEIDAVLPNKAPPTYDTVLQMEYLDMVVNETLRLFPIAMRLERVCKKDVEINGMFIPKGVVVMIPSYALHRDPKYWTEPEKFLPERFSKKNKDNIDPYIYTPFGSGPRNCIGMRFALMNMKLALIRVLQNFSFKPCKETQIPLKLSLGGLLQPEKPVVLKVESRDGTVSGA
For test [3], the target named is Mitogen-activated protein kinase 10 (Mus musculus) (UniProt Q61831). Description: JNK3 AlphaScreen Assay (AID 530; active = well fitted curve in either direction with a large enough effect, not every such curve was filed as active;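 also: kinase came from lysate of stimulated human HepG2 cells; signal reports phosphorylation of biotinylated GST-cJun 1-79 at Ser73 with 10 µM ATP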). An outline of the steps:
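Room-temperature AlphaScreen kinase assay; pre-activated HepG2 lysate as JNK3 source, biotin-GST-cJun(1-79) substrate, 10 uM ATP, compound 15 min preincubation.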

SMILES strings stand for the structures. Values joined by “and” are separate entries in the source; they are usually repeats but may differ in a detail not shown here. Identical values can stand only once. Values without a mark were called inactive. Inconclusive results are not listed. Active and inactive are the calls of the source. Unless noted, calls follow the shape of the dose curve; as a rule, active = well fitted curve in the direction sought with a large enough effect; inconclusive = small, poorly fitted or top-dose-only effect, or another doubt; inactive = no such curve, though single readings can be large; an effect the other way counts as inactive or inconclusive.

Take `CC(=O)O[C@]1(C(C)=O)CCC2C3CCC4=CC(=O)CCC4(C)C3(F)C(O)CC21C` (stereo not given in full): the Potency result (in test [1]; in the test with CP247; in the test on GB4; with P93_24) was “inactive” throughout.

As to `O=C(O)C(O)c1ccccc1` (stereo not given), the Potency entry (in test [1]; in the test on CP247; in the test with GB4; in the test with ICS; in the test on P93_24; with W2) was “inactive” each time.

For the compound `OC[C@@H](O)C(O[C@@H]1O[C@@H](CO)[C@H](O)[C@H](O)[C@H]1O)[C@H](O)[C@@H](O)CO` (stereo not given in full), the Potency entry (in test [1]; in the test on CP247; with GB4; in the test with ICS; with P93_24; in the test on W2) was “inactive” in each case.

Take `C[C@@H](O)[C@@H]1C(=O)N2C(C(=O)O)=C([C@H]3CCCO3)S[C@H]12`: the Potency result (in test [1]; with CP247; in the test with GB4; in the test with ICS; in the test with P93_24; in the test with W2) was “inactive” in each case.

In the case of `NC(CSSCC(N)C(=O)O)C(=O)O` (stereo not given), the Potency result (in test [1]; in the test on CP247; in the test with GB4; with ICS; in the test with P93_24; in the test with W2) was “inactive” throughout.

`C[C@]12CC[C@@H]3c4ccc(O)cc4C[C@@H](CCCCCCCCCS(=O)CCCC(F)(F)C(F)(F)F)C3[C@@H]1CC[C@@H]2O` (stereo not given in full): the Potency with GB4 was 9.53 µM (active); with ICS it was 2 µM (active); with P93_24, 2.24 µM (active); in the test with W2 it was 6.75 µM (active).

On to `C[C@@H]1CCN(C(=O)[C@H](CCCNC(=N)N)NS(=O)(=O)c2cccc3c2NC[C@H](C)C3)[C@@H](C(=O)O)C1`, for which the Potency entry (in test [1]; in the test on CP247; in the test on GB4; in the test with ICS; in the test on P93_24) was “inactive” in each case.

Take `Cc1cc2nc3c(=O)[nH]c(=O)nc-3n(CC(O)C(O)C(O)COP(=O)(O)O)c2cc1C` (stereo not given): the Potency in test [1] is 31.6 µM (active). Further, the Potency entry in the test with GB4, with ICS and in the test with P93_24 was “inactive” in each case.

As to `CCN(CC)C(=O)[C@@]1(c2ccccc2)C[C@@H]1CN`, the Potency result (in test [1]; in the test on CP247; with GB4; with ICS; with P93_24) was “inactive” each time.

In the case of `COc1cc(/C=C2\CCC/C(=C\c3ccc(O)c(OC)c3)C2=O)ccc1O`, the Potency in the test on CP247 is 8.91 µM (active); with GB4, 12 µM (active); in the test on ICS, 3.16 µM (active); in the test on P93_24, 12.6 µM (active); in the test on W2, 9.53 µM (active).

Consider `CC(C)C(=O)OCC(=O)[C@@]12OC(C3CCCCC3)O[C@@H]1CC1C3CCC4=CC(=O)C=C[C@]4(C)C3[C@@H](O)C[C@@]12C` (stereo not given in full), for which the Potency was 1 µM (active) with CP247; 1.07 µM (active) in the test with GB4; 0.794 µM (active) with ICS; 0.891 µM (active) in the test on P93_24; 0.239 µM (active) with W2.

As for `CCCCC(=O)O[C@]1(C(=O)CO)CCC2C3CCC4=CC(=O)CCC4(C)C3C(O)CC21C` (stereo not given in full), the Potency result in the test with CP247, with GB4 and with P93_24 was “inactive” each time.

As to `COc1ccc(S(=O)(=O)N2c3ccc(Cl)cc3[C@](O)(c3ccccc3Cl)[C@@H]2C(=O)N2CCC[C@H]2C(N)=O)cc1OC`, the Potency result (in test [2]; in test [1]; in the test with CP247; in the test on GB4) was “inactive” throughout. Also, the Potency with ICS was 10 µM (active).

For the compound `C/C(=C(/CCO)SS/C(CCO)=C(\C)N(C=O)Cc1cnc(C)nc1N)N(C=O)Cc1cnc(C)nc1N`, the Potency result (in test [1]; with GB4; with ICS; with P93_24; with W2) was “inactive” in each case.

On to `CCC(=O)O[C@]1(C(=O)CCl)[C@@H](C)CC2C3C[C@H](F)C4=CC(=O)C=CC4(C)[C@@]3(F)C(O)CC21C` (stereo not given in full), for which the Potency in the test with CP247 is 12.6 µM (active); with GB4, 7.57 µM (active); with ICS, 2.82 µM (active); with P93_24 it was 10 µM (active); in the test on W2, 6.01 µM (active).

With `CNC1=CN(O)C(c2ccccc2)=c2cc(Cl)ccc2=N1`, the Potency result in test [1] is “inactive”. Further, the Potency is 953 nM (active) and 15.1 µM (active) in the test with GB4; 3.98 µM (active) in the test on ICS; 1.2 µM (active) in the test with W2.

Turning to `C[N+]12CCCC[C@@H]1CCC(=C(c1cccs1)c1cccs1)C2` (stereo not given in full), the Potency result in test [1] is “inactive”. Moreover, the Potency in the test with CP247 is 10 µM (active); in the test with GB4, 7.57 µM (active); in the test with P93_24, 7.94 µM (active); with W2 it was 13.5 µM (active).

Turning to `C=C1NC(=O)c2cc(CN(C)c3ccc(C(=O)N[C@@H](CCC(=O)O)C(=O)O)s3)ccc2N1`, the Potency result (in test [1]; with CP247) was “inactive” in each case. Besides, in the test with W2, the Potency is 13.5 µM (active).

Turning to `COc1ccc2cc1Oc1cc3c(cc1OC)CC[N+](C)(C)C3Cc1ccc(cc1)Oc1c(OC)c(OC)cc3c1C(C2)[N+](C)(C)CC3` (stereo not given), the Potency entry (in test [1]; in the test with GB4; with ICS; in the test on P93_24) was “inactive” in each case.

As to `Clc1ccc(CS[C@@H](Cn2ccnc2)c2ccc(Cl)cc2Cl)cc1`, the Potency entry in test [3] was “inactive”. For the same compound, the Potency with GB4 was 3.61 µM (active); with ICS it was 0.891 µM (active); in the test on P93_24, 1.26 µM (active); in the test with W2, 1.02 µM (active).
